The results in this text go back to PubChem BioAssay (NCATS).

Values joined by “and” are separate entries in the source; they are usually repeats but may differ in a detail not shown here. Identical values can stand only once. Records with an inconclusive call do not appear. Active and inactive are the calls of the source. Unless noted, calls follow the shape of the dose curve; as a rule, active = well fitted curve in the direction sought with a large enough effect; inconclusive = small, poorly fitted or top-dose-only effect, or another doubt; inactive = no such curve, though single readings can be large; an effect the other way counts as inactive or inconclusive.

Assay [1] in a line: Cell Viability - Hek293 (AID 427;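 active = compounds whose dose-response curve shows a full or clear partial loss of cell viability, called from curve shape rather than a numeric limit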;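 also: potency is read from the fitted curve at half-maximal effect; cells exposed to compound for 40 hours at 37 °C before reading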). As to conditions: qHTS. The procedure, abridged: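 Luminescent ATP read-out (CellTiter-Glo, 20 min RT) after 40 hr compound exposure at 37 °C in complete medium. Signal normalized to DMSO (basal) and 100 uM tamoxifen (100% inhibition); concentration-response fitted with the standard Hill equation to give AC50.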
(In general: In qHTS, concentration-response curves come from the screen itself.)

Assay [2] can be described thus: Cell Viability - N2a (AID 540).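 Also: cells exposed to compound for 40 h at 37 °C; plate controls were DMSO alone for no effect and tamoxifen control for full effect; nearly all actives have a fitted effect of over 45% in size.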 The note with it: N2a mouse neuroblastoma cell viability; activity change, negative = cytotoxicity: at 92.2 µM (top of the series). The procedure, abridged: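 In this qHTS cytotoxicity screen, ATP-dependent luciferase luminescence reports viable N2a cells after a 40 hr compound exposure in complete culture medium. Potencies are AC50 values from standard Hill equation fits.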

Assay [3] can be described thus: Cell Viability - H-4-II-E (AID 543).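 Also: cells exposed to compound for 40 hours; nearly all actives have a fitted effect of over 35% in size.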 Also: potency is read from the fitted curve at half-maximal effect. As to conditions: H-4-II-E rat hepatoma viability; series mostly up to 92.2 µM. Put shortly: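 AC50 from Hill-modelled qHTS concentration-response curves. H-4-II-E rat hepatoma cells in complete medium, 40 hr exposure at 37 °C, viability by CellTiter-Glo ATP luminescence.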
Assay [4] can be described thus: Cellular Toxicity (caspase-3) Mesangial (AID 660).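 Also: combined caspase 3 and 7 activity read by Caspase-Glo luminescence; cells exposed to compound for 16 h before the caspase read.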 As to conditions: mesangial cells, normalized: DMSO 0%, 100 µM tamoxifen 100%; series mostly up to 91.7 µM. The procedure, abridged: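 AC50 values come from Hill-equation fits of caspase 3/7 activation, measured as Caspase-Glo luminescence in human glomerular mesangial cells exposed to compound for 16 h at 37 °C; 100% set by 100 uM tamoxifen.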

Assay [5] is described as follows: Cellular Toxicity (caspase-3) SK-N-SH (AID 661). The note with it: SK-N-SH caspase-3 activation, qHTS; series mostly up to 91.7 µM. Put shortly:
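Apoptosis readout in SK-N-SH neuroblastoma: Caspase-Glo 3/7 luminescence following 16 hr treatment in complete culture medium. Normalization used DMSO and 10 uM staurosporine controls.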

The nature of assay [6]: Cellular Toxicity (caspase-3) Renal Proximal Tubule (AID 667).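 Also: cells exposed to compound for 16 hours at 37 °C before detection.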 The note with it: renal proximal tubule cells; series mostly up to 91.7 µM. Put shortly: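 AC50 derived by standard Hill fit of concentration-response data, normalized between DMSO basal and 10 uM staurosporine as 100% stimulation. Cells: primary rat kidney proximal tubule, 16 h treatment at 37 °C.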
The nature of assay [7]: Cell Viability - LYMP1-003 - Assay at 24 hr (AID 963).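 Also: plate controls were DMSO only for no effect and tetraoctylammonium bromide positive control for full effect.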 The note with it: LYMP1-003 lymphoblastoid cell viability; series mostly up to 92.2 µM. Put shortly: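 The lymphoblastoid line was treated with titrated compounds for 24 hours, and viable cell number estimated from luciferase-based ATP luminescence.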
A short description of assay [8]: Cell Viability - LYMP2-003 (AID 965).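 Also: cells exposed to compounds for 24 h before reading; 0% = DMSO only and full effect = 92 µM tetraoctylammonium bromide; nearly all actives have a fitted effect of over 50% in size.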 The note with it: LYMP2-003 lymphoblastoid cell viability; series mostly up to 92.2 µM. Put shortly: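 Seed 2500 lymphoblastoid cells/well; incubate 5 hr, 37 C; add compounds; incubate 24 hr, 37 C; add CellTiter-Glo, 30 min RT; read luminescence. AC50 from Hill fit.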
A short description of assay [9]: Cell Viability - LYMP2-005 (AID 967).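 Also: cells exposed to compound for 24 h at 37 °C; plate controls were DMSO only for no effect and 92 µM tetraoctylammonium bromide control for full effect.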 As to conditions: LYMP2-005 lymphoblastoid cell viability; series mostly up to 92.2 µM. Put shortly:
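Acute cytotoxicity is scored as a concentration-dependent drop in intracellular ATP in human lymphoblastoid LYMP2-005 cells after 24 h compound treatment. ATP is quantified by luciferase luminescence, and AC50 is derived by Hill-equation modelling.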

A short description of assay [10]: Cell Viability - LYMP2-009 (AID 968).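 Also: cells exposed to compound for 24 h at 37 °C; nearly all actives have a fitted effect of over 55% in size.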 Also: potency is read from the fitted curve at half-maximal effect. As to conditions: LYMP2-009 lymphoblastoid cell viability; series mostly up to 92.2 µM.
The nature of assay [11]: Cell Viability - LYMP2-013 (AID 970).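 Also: cells exposed to compound for 24 h at 37 °C; nearly all actives have a fitted effect of over 55% in size.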 Also: potency is read from the fitted curve at half-maximal effect. The note with it: LYMP2-013 lymphoblastoid cells viability; series mostly up to 92.2 µM. The procedure, abridged:
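In complete culture medium, human lymphoblastoid cells were dosed for 24 hr at 37 C, with tetraoctylammonium bromide (6.4pM to 92 uM) as positive control. Viability reflects luciferase-based ATP signal; AC50 derived from concentration-response curves.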

The nature of assay [12]: Cell Viability - LYMP2-017 (AID 972).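 Also: cells exposed to compound for 24 hours at 37 °C; nearly all actives have a fitted effect of over 55% in size.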 Also: potency is read from the fitted curve at half-maximal effect. As to activity change, negative = cytotoxicity: % is scaled to controls: 0 for no effect and ±100 for the full control effect. The note with it: LYMP2-017 lymphoblastoid cell viability; series mostly up to 92.2 µM. Put shortly: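 In this qHTS format, lymphoblastoid cells in complete medium receive test compound for a day at 37 C before ATP content is quantified by luciferase luminescence. Reported AC50 figures come from standard Hill-equation curve fitting.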

The nature of assay [13]: Cell Viability - LYMP2-023 (AID 975).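 Also: cellular ATP measured by luciferase luminescence as viability proxy; cells exposed to compound for 24 hours at 37 °C; plate controls were DMSO only for no effect and 92 µM tetraoctylammonium bromide control for full effect; nearly all actives have a fitted effect of over 55% in size.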 The note with it: LYMP2-023 lymphoblastoid cell viability; series mostly up to 92.2 µM. Put shortly: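 In this qHTS, ATP-based luciferase luminescence (CellTiter-Glo) is quantified in human lymphoblastoid cells after 24 hr compound treatment at 37 C; tetraoctylammonium bromide serves as positive control. Concentration-response curves are Hill-fitted to give AC50.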

Assay [14] in a line: Cell Viability - LYMP2-016 (AID 984). As to conditions: LYMP2-016 lymphoblastoid cell viability, qHTS; series mostly up to 92.2 µM. Put shortly:
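Cells were seeded at 2500 per well and rested 5 hr before a 24 hr compound exposure at 37 C. Viability was then gauged as cellular ATP by luciferase luminescence, with AC50 values fitted to the Hill equation.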

The target in assay [15] is Vitamin D3 receptor (Homo sapiens) (UniProt P11473). Kind of assay: qHTS assay for small molecule antagonists of vitamin D receptor signaling (AID 588541; calls by dose curve;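 also: receptor activated by calcitriol during compound treatment; % is scaled to controls: 0 for no effect and ±100 for the full control effect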). The note with it: HEK293T VDR-UAS-bla, beta-lactamase ratio, antagonist mode; series mostly up to 76.7 µM. Put shortly: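 VDR-UAS-bla HEK293T cells in 2% charcoal-stripped FBS were stimulated with 1-alpha,25-dihydroxyvitamin D3 (3 nM final) plus compound for 16 h at 37 C. The beta-lactamase CCF4 readout was normalized to 50 nM agonist and DMSO, and Hill fits gave IC50.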

Assay [16] can be described thus: qHTS assay for small molecule agonists of retinoid X receptor alpha signaling (AID 588544). As to conditions: HEK293T RXRa-UAS-bla, beta-lactamase reporter, 18 h; 530 nm emission.
A short description of assay [17]: qHTS assay for cell viability of HEK293 cells (AID 743288). Also: % is scaled to controls: 0 for no effect and ±100 for the full control effect; nearly all actives have a fitted effect of over 50% in size. The note with it: ATP luminescence (CellTiter-Glo), 18 h, stronger effect = lower value. Put shortly: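 Viable-cell counts were inferred from luciferase-based ATP content in HEK293 cells seeded at 2,000/well, pre-incubated ≥5 h, then dosed with DMSO-solubilised compounds for 18 h at 37 C.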
Assay [18] can be described thus: Cellular Toxicity (caspase-3) SHSY5Y (AID 657). As to conditions: SH-SY5Y caspase-3 activation, DMSO zero, 10 µM staurosporine = 100%; series mostly up to 91.7 µM. Put shortly: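 qHTS, SH-SY5Y, 1500 cells/well, 5 h pre-incubation 37 °C; compound 16 h 37 °C; Caspase-Glo 3/7 1 h RT; luminescence. Norm.: DMSO = 0, 10 uM staurosporine = 100%. Hill fit → AC50.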
Assay [19] is described as follows: qHTS assay for small molecule activators of the p53 signaling pathway (AID 651743; active = well fitted activation curve with a large enough effect in the signal ratio, not every such curve was filed as active; the % refers to the signal ratio; also: % of control where 0% means no effect). As to conditions: HCT-116 p53RE-bla, beta-lactamase FRET ratio, 16 h; activation: stronger effect = higher value. The procedure, abridged:
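Reporter: beta-lactamase driven by p53 response elements, stably integrated in HCT-116 cells. Cells seeded at 4,000/well, 5 h preincubation, compound (DMSO) 16 h at 37 C; B/G FRET substrate 2 h RT; fluorescence intensity read.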

Assay [20] is described as follows: qHTS assay for small molecule agonists of the antioxidant response element (ARE) signaling pathway measured by Nrf2-dependant transcriptional activity - cell viability counter screen (AID 720653; active = well fitted curve in the direction sought with a large enough effect in the repeat runs; an effect the other way counts as inactive or inconclusive; also: % is scaled to controls: 0 for no effect and ±100 for the full control effect). The note with it: ARE-bla HepG2 viability, CellTiter-Glo ATP luminescence, 16 h; stronger effect = lower value. The procedure, abridged:
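ARE-bla HepG2 cells treated with compounds for 16 h at 37C; this counter screen measures viability as intracellular ATP by CellTiter-Glo luminescence after 30 min at room temperature.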

Chain of Vitamin D3 receptor (Homo sapiens) (P11473 whole entry, looked up): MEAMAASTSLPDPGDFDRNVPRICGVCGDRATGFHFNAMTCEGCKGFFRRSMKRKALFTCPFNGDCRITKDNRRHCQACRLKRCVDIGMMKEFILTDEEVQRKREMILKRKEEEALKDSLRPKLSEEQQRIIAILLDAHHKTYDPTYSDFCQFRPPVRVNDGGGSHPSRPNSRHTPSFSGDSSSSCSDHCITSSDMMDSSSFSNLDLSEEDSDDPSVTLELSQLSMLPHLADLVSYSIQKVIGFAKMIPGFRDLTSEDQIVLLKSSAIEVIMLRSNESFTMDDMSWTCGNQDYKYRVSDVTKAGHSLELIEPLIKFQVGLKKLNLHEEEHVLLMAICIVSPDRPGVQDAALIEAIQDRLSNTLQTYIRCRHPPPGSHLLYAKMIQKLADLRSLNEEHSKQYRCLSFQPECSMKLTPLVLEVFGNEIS

Regarding `Clc1ccccc1`, in [1], the Potency was > 92 µM (inactive). The Potency entry in assay [2], in assay [3], in assay [5], in [8], in assay [9] and in assay [10] was “inactive” throughout. Further, the Potency entry in assay [11], in assay [12], in assay [13] and in [14] was “inactive” each time. Moreover, the outcome in [4], in assay [6], in assay [7] and in assay [15] was inactive. Also, the max response was -8.37% in assay [16] and 10.9% (inactive) in assay [17].
Turning to `c1ccc(N=NNc2ccccc2)cc1`, the Potency in assay [1] is > 92 µM (inactive). Also, the Potency entry in assay [2], in assay [3], in [5], in [8], in assay [9] and in [11] was “inactive” in each case. Further, the Potency entry in assay [12], in assay [13] and in [14] was “inactive” each time. The result in assay [18], in [4], in [6], in assay [7] and in [15] was inactive. Further, the max response was 7.75% in assay [16]; -24.2% (inactive) and -20.9% (inactive) in [20]; 5.57% (inactive) and -4.44% (inactive) in assay [17]. The activation in assay [19] is -4.25% (inactive) and -0.499% (inactive).
`Cc1ccc(OP(=O)(Oc2ccc(C)cc2)Oc2ccc(C)cc2)cc1`: in assay [1], the Potency is > 92 µM (inactive). The Potency entry in assay [3], in assay [5], in [8], in [9], in assay [10] and in assay [11] was “inactive” in each case. The Potency entry in [12], in assay [13] and in assay [14] was “inactive” in each case. Further, the call in [18], in [4], in [6], in assay [7] and in [15] was inactive. Moreover, the max response in [16] was -17.7%; in assay [20], -0.985% (inactive) and -5.89% (inactive); in assay [17], -12.3% (inactive) and -24.8% (inactive). Moreover, the activation in assay [19] is 0.798% (inactive) and -5.64% (inactive).
`CN(C)c1ccc(N)cc1`: the activity change, negative = cytotoxicity in assay [2] was -109% (active). Moreover, the Potency was 50.1 µM (active) in [3], 50.1 µM (active) in [10], 79.4 µM (active) in assay [11] and 50.1 µM (active) in [12]. Besides, in [5], the Potency result was “inactive”. In addition, the outcome in assay [6] and in assay [15] was inactive. The max response in assay [16] is -18.3%; in [20] it was -16.3% (inactive). In assay [19], the activation is -3.55% (inactive).
As for `O=[N+]([O-])c1c(Cl)c(Cl)c(Cl)c(Cl)c1Cl`, the Potency entry in assay [2], in [3], in assay [5], in assay [8], in assay [9] and in [11] was “inactive” in each case. Also, the Potency result in [12], in assay [13] and in assay [14] was “inactive” each time. The result in assay [18], in assay [6], in assay [7] and in assay [15] was inactive. Besides, the max response in assay [16] is -0.246% and 22.3%; in assay [17], -12.6% (inactive) and -27.3% (inactive). Besides, the activation in assay [19] is -1.05% (inactive) and 4.15% (inactive).
`Nc1cc(Cl)ccc1O`: the Potency in assay [1] is > 92 µM (inactive). Moreover, the Potency entry in assay [3], in [5], in assay [8], in assay [9], in assay [11] and in [12] was “inactive” throughout. The Potency result in [13] and in assay [14] was “inactive” in each case. The result in assay [4], in assay [6] and in assay [7] was inactive. The activation in assay [19] was -1.47% (inactive). Moreover, the max response in [20] was -22.1% (inactive); in assay [17], -15.2% (inactive).
In the case of `ClCC(Cl)Cl`, the Potency in assay [1] was > 92 µM (inactive). In addition, the Potency entry in assay [2], in assay [3], in assay [5], in assay [9], in [10] and in [11] was “inactive” each time. For the same molecule, the Potency result in [13] and in [14] was “inactive” throughout. Besides, the result in assay [18], in [4], in [7] and in assay [15] was inactive. The max response in [16] is -11.1%; in [20] it was -5.62% (inactive); in assay [17] it was -18.4% (inactive). The activation in [19] was -0.152% (inactive).
